High-throughput results (PubChem BioAssay)
FUS yeast rescue = qHTS for Suppressors of FUS Proteinopathy: Primary screen using FUS-linked yeast assay; Potency, µM (series often up to 76.6 µM), most hits filed as activators; S. cerevisiae FUS-expressing, growth rescue, OD600, 24 h; 390,000 tested, 0.24% active; AID 1347120, 2019;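 note: plate controls were DMSO vehicle for no effect and reference control for full effect; nearly all actives have a fitted effect of over 55% in size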
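Compound concentration series was pinned onto galactose-induced FUS-expressing yeast seeded at OD 0.005. Plates sat 24hr at 30C; absorbance at 600 nm gave growth. DMSO served as background control.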
Abeta rescue = qHTS for compounds that reverse cellular toxicity of Amyloid beta (A-beta) peptide in yeast: Primary Screen; yeast expressing A-beta42, growth rescue, OD600, 48 h; response scale: 0% DMSO, 100% iron-clioquinol control; Potency, µM (series often up to 46.1 µM), most hits filed as activators; 410,000 tested, 0.063% active; AID 1347071, 2019; note: nearly all actives have a fitted effect of over 55% in size
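Yeast A-beta toxicity model in growth medium with pinned compounds, 48 h at 30 C; growth read as absorbance at 600 nm. Normalized to FeCl3/clioquinol equimolar mix (positive) and DMSO (negative).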
TDP-43 yeast inh = qHTS of TDP-43 Inhibitors; Potency, µM (top dose mostly 46.1 µM), for the others: at the highest dose growth rescue (activation), actives largely listed as activators; AID 652104, 2013; TDP-43 expressing yeast growth rescue, BacTiter-Glo, 24 h; 410,000 tested, 1.8% active; note: % of control where 0% means no effect; nearly all actives have a fitted effect of over 50% in size
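Yeast cells expressing TDP-43 under galactose induction are exposed to compounds for 24 hr at 30 deg C. BacTiter-Glo luminescence measures growth, so protective compounds score as activators.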
aSyn rescue = qHTS of alpha-syn Inhibitors | 370,000 tested, 0.14% active | Potency, µM (series often up to 46.1 µM), inactives show at the top dose growth rescue (activation), usual class: activators | AID 652106, 2013 | Yeast expressing alpha-synuclein, growth rescue, BacTiter-Glo, 24 h; note: % of control where 0% means no effect; nearly all actives have a fitted effect of over 65% in size
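Readout is rescue of growth in alpha-synuclein-expressing yeast, so inhibitors of toxicity appear as activators. Growth after 24 hr at 30 deg C in galactose medium is quantified by luminescence.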
An asterisk follows results filed as active; i = inactive; ? = inconclusive; . = not tested or not shown; ! = not active in a repeat; [ ] = remark or other dose. A selection: hits, their analogues and other compounds. The true share with any hit is near 2.1%. Calls come from the whole dose curve; as a rule, active = well fitted curve in the direction sought with a large enough effect; inconclusive = small, poorly fitted or top-dose-only effect, or another doubt; inactive = no such curve, though single readings can be large; an effect the other way counts as inactive or inconclusive. Potency is the fitted concentration of half-maximal effect.

SMILES | FUS yeast rescue | Abeta rescue | TDP-43 yeast inh | aSyn rescue
COc1ccc(CN2C(=O)c3cccnc3C2Nc2ccc(OC)c(Cl)c2)cc1 (configuration not stated) | 32µM* | i | -7% | 1%
C=CCn1c(C2CC2)n[nH]c1=S | i | i | 1% | -4%
COc1ccc(-c2cc(C(F)(F)F)nc(SCC(=O)NC(C)c3ccccc3)n2)cc1 (configuration not stated) | i | i | 19% | .
CCOC(=O)COc1ccc(CC)cc1C(=O)c1ccn2nc(-c3ccccc3)cc2n1 | i | i | 10% | .
CCCn1nc(C(=O)NC2CC2)c2ccccc2c1=O | i | i | 9% | 0%
CCCNC(=O)c1nnsc1S(=O)(=O)c1ccc(Cl)cc1 | i | i | 1.6µM* | -68%
CCc1cccc(Nc2ncnc3onc(-c4ccc(F)cc4)c23)c1 | i | i | ? | .
CCCCCCN1C[C@H](n2cc(COC(=O)c3ccccc3)nn2)[C@@H](O)C[C@@H]1c1ccc(C)cc1 | ? | i | 35µM* | -14%
CC(=O)Nc1ccc(C2=CC(=O)C[C@H](c3ccc(Cl)cc3)C2)cc1 | ? | i | 35µM* | 2%
CCCNC(=O)c1nnsc1S(=O)c1ccc(Cl)cc1 (configuration not stated) | i | i | ? | -76%
Cc1cccc(/C(N)=N/OC(=O)c2ccncc2)c1 | i | i | ? | -10%
CCCOC(=O)c1c(N)sc(C(=O)OCC)c1C | i | i | 7.9µM* | 4%
CCC(C)(O)c1[nH]c2ccc(C(F)(F)F)cc2c1C (configuration not stated) | i | 14µM* | 18µM* | 0%
Cc1nc(N)sc1-c1csc(Nc2ccccn2)n1 | i | i | 9% | 4%
Cc1ccccc1OCC(=O)Nc1cc(C)c(O)c(-c2nc3ccccc3o2)c1 | . | . | . | -10%
Cc1cccc(C(=O)NCCc2sc(-c3ccccc3)nc2C)c1 | i | i | ? | ?
O=S(=O)(c1ccc2ccccc2c1)N1CCN(c2ccc(O)cc2)CC1 | i | i | 11µM* | ?
c1ccc(Sc2ncnc3c2oc2ccccc23)cc1 | i | i | 13µM* | -1%
O=C(N/N=C/c1c[nH]c2ccccc12)C1COc2ccccc2O1 (configuration not stated) | i | i | 13% | 1%
S=C(Nc1ccc2nsnc2c1)NC1CCCCC1 | . | i | 13µM* | -13%
O=[N+]([O-])c1cccc(NC(=S)N2CCCC2)c1 | i | i | -4% | 0%
CCc1ccccc1NS(=O)(=O)c1cc(Br)cc2c1N(C(=O)C1CC1)CC2 | i | i | 18% | .
Cc1ccccc1CN1c2ccccc2S(=O)(=O)c2ccccc21 | i | i | 2% | .
COc1ccc(Nc2nc3cc(-c4sccc4C)sc3c(=O)n2C)cc1OC | ? | i | 35µM* | 10%
O=c1[nH]c(C2CCCN(S(=O)(=O)c3ccccc3Cl)C2)nc2c1nnn2Cc1ccc2c(c1)OCCO2 (configuration not stated) | 14µM* | . | 2% | 0%
SMILES | FUS yeast rescue | Abeta rescue | TDP-43 yeast inh | aSyn rescue
C#CCOc1ccc2c(C)cc(=O)oc2c1 | i | i | 20µM* | 0%
Cc1nc(NC(=O)c2c(-c3ccccc3)c(-c3ccccc3)nn(C)c2=O)sc1C | i | i | 0% | .
Cc1ccc(CCN=c2c([N+](=O)[O-])nn(-c3ccccc3)n2O)cc1 | i | i | 11µM* | 20%
CCOc1ccc(NC2=C(OC)C(=O)c3ccccc3C2=O)cc1 | i | i | 18µM* | -12%
COC(=O)[C@]12C[C@H](CC(=O)NCCc3ccccc3OC)C(=O)N(Cc3cccc4ccccc34)C1=C[C@H](COCc1ccccc1)O[C@@H]2C | 16µM* | . | . | .
CCOC(=O)c1c(NC(=O)COC(=O)c2ccc([N+](=O)[O-])cc2)sc(C(=O)N(C)C)c1C | i | ? | 12% | 4%
Cc1cc(C)nc(Sc2ccc([N+](=O)[O-])cc2[N+](=O)[O-])n1 | . | i | -3% | -5%
N/C(=N\OC(=O)c1ccccc1Cl)c1ccccn1 | i | i | -27% | -27%
O=C(Nc1cccc(F)c1)C1CCN(S(=O)(=O)c2cccc3nsnc23)CC1 | i | i | 6% | .
CCOC(=O)[C@@H]1[C@H]2COc3cc(OC)ccc3[C@@H]2N2C(=O)N(c3ccc(Cl)cc3)C(=O)[C@]12C | 28µM* | i | 7% | -4%
